Each structure is given as a SMILES string. Among all 48,000 compounds or so, about 13,000 (27%) showed an effect of 50% or more. This is one part of the list.

This assay relates to Wolbachia pipientis. Nature of the assay: Anti-Wolbachia Cell-Based Screen. The assay is classed as functional. Also on record: scale not given: in the data most compounds retested in dose-response had high values. As to conditions: 5 µM.
As for `CN(C)C(=O)NC1COC2(CCN(Cc3nccn3C)CC2)C1` (stereo unspecified), the “Percent Effect” value is on record as 15.08%.
Under `NC(=O)N1CCCN(CCCSCc2ccccc2)CC1` stands -22.93%.
Consider `Cc1nc(CN2C(=O)CCC23CCN(c2ncccc2C)CC3)cs1`, for which the “Percent Effect” value is 91.84%.
For the compound `O=C(c1ccccn1)N1C[C@@H]2CC[C@H](C1)N(C(=O)c1ccsc1)C2`, the “Percent Effect” value was -66.93%.
For the compound `CCc1nc(NC2CCCN(C(=O)c3cccs3)C2)c2cnn(C)c2n1` (stereo unspecified), the “Percent Effect” value came to 96.59%.
Under `CN1CC(=O)N(c2ccsc2)CC12CCN(S(C)(=O)=O)C2.O=C(O)C(F)(F)F` (stereo unspecified) stands -22.3%.
Take `CC(C)N(C)C(=O)C1CSCN1S(=O)(=O)c1cc(Cl)ccc1Cl` (stereo unspecified): the “Percent Effect” value is recorded as -2.04%.
For the compound `O=C(NCc1ccco1)[C@H]1C[C@@H]2CCN(c3ncccn3)C[C@H]2O1.O=C(O)C(F)(F)F`, the “Percent Effect” value came out at 105.1%.
In the case of `COC(=O)c1cc2c(=O)[nH]c(=O)n(CCc3ccccc3)c2nc1C`, the “Percent Effect” value was -9.313%.
With `CN(C)C(=O)Cc1ccccc1NCc1cccc(F)c1F`, the “Percent Effect” value was -19.09%.
The value for `Cc1nn(C)c(N(C)C)c1CNC(C)COc1ccc(F)cc1F` (stereo unspecified) was 105.9%; that for `COCC(=O)N1CCC2(CCN(Cc3ccc(C)cc3)CC2)CC1.O=C(O)C(F)(F)F` was -3.723%.
The value for `Cc1cc(C(=O)NC2CCCOc3cc(Cl)ccc32)n(C)n1` (stereo unspecified) was 104.1%; that for `Cc1ccccc1N1CCN(C(=O)c2cscn2)C(C)C1` (stereo unspecified) was 6.365%.
Turning to `CCc1nc(C2CCCN(C(=O)c3ccc4c(c3)nnn4C)C2)no1` (stereo unspecified), the “Percent Effect” value is recorded as 5.742%.
For `CN(C)S(=O)(=O)c1ccc(CN2CCCC2c2ccsc2)o1` (stereo unspecified), the “Percent Effect” value worked out at 153.1%.
Take `Cc1ccc(-c2n[nH]cc2CNCC2CCS(=O)(=O)C2)o1` (stereo unspecified): the “Percent Effect” value is listed as -39.75%.
Under `Cc1ccsc1CN(CCN(C)C)C(=O)C1=NNC(=O)CC1` stands -65.43%.
Take `CCOc1cccc(CNC(=O)NC2CC=CC2)c1OC(F)F`: the “Percent Effect” value is 3.017%.
`CCC(=O)Nc1ncn(Cc2cccnc2)n1`: the “Percent Effect” value is recorded as 8.509%.
`CCNC(=O)[C@@H]1C[C@@H](NC(=O)c2ccc(C)cc2O)CN1CCCSC`: the “Percent Effect” value stood at 82.24%.
Turning to `O=C(CN1CCOCC1)N1CCN(C2CCc3ccc(F)cc32)CC1` (stereo unspecified), the “Percent Effect” value was -10.71%.
With `CCN(CC)Cc1cc(C(=O)N2CCC3(CCN(C)CC3)C2)c(C)o1`, the “Percent Effect” value was determined as 8.973%.
Consider `Cc1ccc(F)c(OC2(C(=O)O)CCN(C(=O)c3ccccc3)CC2)c1`, for which the “Percent Effect” value is listed as -18.21%.
The value for `Cc1cc(-c2cc(N)c(=O)n(CC(=O)NC3CCCC3)n2)c(C)o1` was 122.3%.
`CCCOCC(=O)N1CCc2nc(NC)nc(C(=O)N3CCCC3)c2C1`: the “Percent Effect” value came to 106.3%.
The value for `CC(C)N(C)Cc1n[nH]c2c1CCN(C(=O)c1ccc[nH]1)C2.O=C(O)C(F)(F)F` was 99.94%; that for `Cc1nn(C)c(Oc2ccccc2)c1CNC1CCOc2ccccc21` (stereo unspecified) was 17.34%; that for `CC1CCCN(C(=O)c2nnn(-c3ccc(C(F)(F)F)cc3)n2)C1` (stereo unspecified) was -23.6%.
Take `CCc1nc(CCn2ccc3nc(OC)c(C#N)cc3c2=O)no1`: the “Percent Effect” value is 0.8236%.
As to `O=C(NCCCn1cncn1)N1CCCC(N2CCCC2)C1` (stereo unspecified), the “Percent Effect” value is -12.43%.
With `CC(CNC(=O)NCc1ccc2c(c1)OCO2)CC1(C)OCCO1` (stereo unspecified), the “Percent Effect” value came out at -13.46%.
`O=C(CC1CC1)N1CCC2(CC(=O)N(c3cccc(F)c3)C2)C1` (stereo unspecified): the “Percent Effect” value is listed as -13.04%.
With `CN(C)CCN1CC[C@@H]2[C@@H]1CCN2C(=O)c1cccc(Cl)c1`, the “Percent Effect” value is listed as -16.88%.
Under `COCc1nc(CN2CC(C)(c3ccccc3)CCC2=O)no1` (stereo unspecified) stands 5.849%.
Regarding `CCCc1n[nH]cc1C(=O)N1CCC(c2nccn2CCOC)CC1`, the “Percent Effect” value turned out to be -3.808%.
The value for `Cc1cc(N(C)Cc2c(C)noc2C)n2nc(C)c(C)c2n1` was -2.032%.
For `CC(C)CN1C(=O)C2(CCN(CC3CCOCC3)C2)c2ccccc21.O=C(O)C(F)(F)F` (stereo unspecified), the “Percent Effect” value was 3.565%.
Regarding `COc1c(C(=O)N2CCC(CSc3ccccc3)C2)c(C)nn1C` (stereo unspecified), the “Percent Effect” value is 13.6%.
Take `Cn1ccc(NC(=O)Cc2cccc(F)c2)n1`: the “Percent Effect” value stood at -26.85%.
Regarding `CC(C)c1nnc2n1CCN(C(=O)c1ccc(-n3cnnc3)cc1)C2`, the “Percent Effect” value amounted to -1.108%.
Under `Cc1cccc(C(C(=O)N(C)Cc2ccco2)N(C)C)c1` (stereo unspecified) stands 9.844%.
As for `O=S(=O)(NCc1ccccc1)NCc1nc(-c2ccncc2)n[nH]1`, the “Percent Effect” value was -34.55%.
The value for `Cc1nnc2n1CCN(C(=O)CN1C(=O)CCCc3ccccc31)C2` was -14.77%; that for `COc1cc(CNC(=O)Nc2cc(C(F)(F)F)c[nH]c2=O)ccn1` was -10.71%.
With `Cc1ccnc(NCc2cccc(OCCN3CCOCC3)c2)n1`, the “Percent Effect” value is listed as 10.24%.
For the compound `Fc1cnc(N2CCCC3(CN(Cc4ccccc4)CCO3)C2)nc1.O=C(O)C(F)(F)F` (stereo unspecified), the “Percent Effect” value was 8.099%.
Consider `Cc1nn(C)c(C)c1CC(=O)NCc1cccnc1OC1CCCC1`, for which the “Percent Effect” value was 8.742%.
The value for `C=C(C)CN(CC)C(=O)c1cc(C)ccc1NS(C)(=O)=O` was 12.91%.
The value for `CC(C)CNC(=O)[C@H]1CCS(=O)(=O)[C@@H]2CN(Cc3ccc(F)cc3)C[C@H]12.O=C(O)C(F)(F)F` was 118.4%; that for `CCOCCn1nc(C)cc1C(=O)N1CCC2(CC1)[C@H](O)C[C@@H]2OCC` was -36.55%; that for `CCn1ncc2c1CCCC2NCc1csc(C(C)C)n1` (stereo unspecified) was -1.873%.
On to `COCc1cccc(C(=O)N2CCCN(C(=O)OCC(C)C)CC2)c1`, for which the “Percent Effect” value is recorded as 8.994%.
`O=C(NCCc1cccs1)NC1CCN(c2ncccn2)CC1`: the “Percent Effect” value was 110.6%.
`O=C(CSc1ccccn1)N1C[C@H]2CC[C@@H]1CN(Cc1cscn1)C2`: the “Percent Effect” value is on record as 3.579%.
Regarding `CC(C)CCN(C(=O)c1cccc(NC(N)=O)c1)C1CC1`, the “Percent Effect” value was -12.61%.
As to `NC(=O)CCn1cc(CNCCCc2ccccc2O)c2ccccc21`, the “Percent Effect” value is reported as 15.24%.
Consider `COCC1CN(Cc2sccc2C)Cc2nnn(CC3CC3)c21.O=C(O)C(F)(F)F` (stereo unspecified), for which the “Percent Effect” value was 8.391%.
With `COCC(O)CN1CCC(NC(=O)c2cccc(C)c2)CC1` (stereo unspecified), the “Percent Effect” value is -8.408%.
`O=C(c1ccc(C(F)(F)F)nc1)N1CCCC(n2cncn2)C1` (stereo unspecified): the “Percent Effect” value came to -5.926%.
For the compound `Cc1c(I)cccc1C(=O)NCc1ncc[nH]1`, the “Percent Effect” value came to -7.865%.
Under `Cc1n[nH]c(C)c1C1CCCN1C(=O)c1cc(Br)c[nH]1` (stereo unspecified) stands 3.439%; under `COc1cccc(-c2noc(-c3ccc(N4CC(N)C4)nc3)n2)c1OC`, 0.2823%.
For the compound `COC(=O)N1CCC(Oc2ccc(C(=O)NCCN(C)C)cc2Cl)CC1`, the “Percent Effect” value stood at 19.93%.
Turning to `CC(C)CN1C(=O)C2(CCN(Cc3ccoc3)C2)c2ccccc21.O=C(O)C(F)(F)F` (stereo unspecified), the “Percent Effect” value is given as 60.6%.
For the compound `Cc1csc2cc(C(=O)NC3CC3)cnc12`, the “Percent Effect” value came out at 125.4%.
On to `CN1CCCC(c2cccc(Cc3ccccc3Cl)n2)C1` (stereo unspecified), for which the “Percent Effect” value is recorded as -5.601%.
`N#Cc1cccc(CN2Cc3nccn3CC(COCC3CC3)C2)c1.O=C(O)C(F)(F)F` (stereo unspecified): the “Percent Effect” value is reported as 104.1%.
For the compound `Cc1nnc2n1CCN(CC(=O)NC(C)c1cccc3ccccc13)C2` (stereo unspecified), the “Percent Effect” value was -6.251%.
For the compound `O=C(O)CC(O)(CC(=O)O)C(=O)O.c1cnc2[nH]nc(C3CCN(Cc4ccsc4)CC3)c2c1`, the “Percent Effect” value is 113.3%.
Under `Cc1nnc2n1CCN(C(=O)c1cc(Cl)c(Cl)n1C)C2` stands -5.044%; under `NC(=O)c1c(NC(=O)CCCC(=O)O)sc2c1CCc1ccccc1-2`, 119.8%; under `CCOc1ncccc1NC(=O)N1CCCCCC1`, 3.505%.
As to `CCOc1ncccc1NC(=O)NC1CCCN(S(C)(=O)=O)C1` (stereo unspecified), the “Percent Effect” value was found to be 87.05%.
On to `CS(=O)(=O)N1CCC(Nc2ccnc3ccc(Cl)cc23)CC1`, for which the “Percent Effect” value worked out at -4.778%.
As to `c1cnc(N2CCc3onc(CN4CCCC4)c3C2)cn1`, the “Percent Effect” value came to 88.59%.
`Cc1cccc(Oc2ccccc2CNC(=O)C2CCNC(=O)C2)c1` (stereo unspecified): the “Percent Effect” value is given as 104.5%.
In the case of `COc1ccc(-c2c(C)nn3c(=N)c(C#N)n[nH]c23)cc1OC`, the “Percent Effect” value is listed as 107.4%.
Turning to `Cc1cccc(S(=O)(=O)NCC(C)(C)CC(C)O)c1C#N` (stereo unspecified), the “Percent Effect” value is reported as -19.79%.
With `O=C(NCCCN1CCCC1=O)Nc1ccc(Br)cc1Cl`, the “Percent Effect” value stood at 29.75%.
For the compound `COCCN(C)CC1CCCN1S(=O)(=O)c1cc(C)oc1C` (stereo unspecified), the “Percent Effect” value is 0.4223%.
`CN(C)C(=O)C1CCC2(CCN(C(=O)Nc3ccc(F)cc3)CC2)O1` (stereo unspecified): the “Percent Effect” value was 104.3%.
For `COc1ccc(C(C)n2ccnc2-c2cc3n(n2)CCCNC3)cc1F` (stereo unspecified), the “Percent Effect” value is recorded as 6.118%.
Turning to `Cc1noc(C2CCCN(C(=O)c3ccc(Cl)cc3F)C2)n1` (stereo unspecified), the “Percent Effect” value is -0.5657%.
Under `CC(C)OCCCN1CCCC(c2nc3ccccc3n2C(C)C)C1` (stereo unspecified) stands -14.63%; under `COc1cccc(N2CCN(Cc3nccn3C(C)C)CC2=O)c1`, 98.08%; under `O=C(O)C(F)(F)F.O=C(O)C(F)(F)F.c1csc(CN2Cc3[nH]nc(COCC4CC4)c3C2)c1`, -16.32%.
As to `CCOC1COC2(CCN(S(=O)(=O)c3ccc(F)cc3)CC2)C1` (stereo unspecified), the “Percent Effect” value is listed as -48.73%.
Consider `O=C(NCC1=CCCCC1)C(c1cccnc1)N1CCCC1` (stereo unspecified), for which the “Percent Effect” value was 4.63%.
On to `Cc1cc(CCC(=O)N2CCCC2)nc(C2CCCN2)n1` (stereo unspecified), for which the “Percent Effect” value worked out at 120.7%.
Under `CN1CCC(N(Cc2ccco2)S(=O)(=O)c2cc(Br)ccc2Br)CC1` stands 17.1%; under `CC(=O)NCC1CCN(C(=O)NCCc2ccc3c(c2)OCO3)CC1`, -2.588%; under `CN1Cc2nc[nH]c2C[C@H]1C(=O)NC1CCCCC1`, 0.3029%.
Take `COCCn1ccc2ccc(C(=O)O)cc21`: the “Percent Effect” value stood at 99.17%.
On to `C[C@@H]1CN(C(=O)CCCn2nnc(-c3ccc(F)cc3)n2)C[C@]1(C)O`, for which the “Percent Effect” value came out at 1.392%.
The value for `CC(C)(C)c1nnc2n1C(C(=O)N1CCCC1)CC2` (stereo unspecified) was 107.6%; that for `c1cnnc(N2CCCC(NCc3ccncc3)C2)c1` (stereo unspecified) was 0.6717%; that for `Cl.c1cnc(N2CCCC(NCc3cccc4c3OCCO4)C2)nc1` (stereo unspecified) was 11.77%.
`c1cc(CCNc2ncc(-c3cnccn3)c(C3CC3)n2)ccn1`: the “Percent Effect” value came out at 137.3%.
Take `CN1CCOC(CNC(=O)CCc2cc(F)ccc2F)C1` (stereo unspecified): the “Percent Effect” value is on record as 5.661%.
`CSc1ccc(NC(=O)NCc2nncn2C2CC2)cc1F`: the “Percent Effect” value amounted to 6.164%.

For the origin of these results see ChEMBL document CHEMBL3988442, “University of Dundee, Small-Polar-MMV Screening Library” (2021).
